Assay results taken from the supplement of paper PMC8975748.
Where a name gives a salt, the structure may show the parent alone. ± gives the standard deviation of the averaged measurements.

Tests used:
[1] = tested on: Saccharomyces cerevisiae BY4741 SeMeCo community; test: mean cell size (pixel area) (pixels); higher = larger cells; conditions: 10 µM; 24 h; SM minimal medium
How it was run: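 A fluorescent Saccharomyces cerevisiae BY4741 community carrying four plasmids was used, with each plasmid complementing one auxotrophy and bearing a fluorescent marker. An overnight preculture at OD600 = 1.0 was diluted to OD600 = 0.3, and 70 µl went into 384-well plates acoustically predosed with drug (final 10 µM) in SM medium for 24 h. After paraformaldehyde fixation, cells were imaged by automated confocal microscopy and analysed in Harmony, giving the mean cell pixel area per well. Each value is the average of 3 replicates. Same SeMeCo high-content imaging drug screen: Selleck FDA-approved drugs at 10 µM, 24 h in SM medium, 384-well plates, 3 replicates.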

[2] = tested on: Saccharomyces cerevisiae BY4741 SeMeCo community; test: z-score of prototroph abundance vs DMSO median; higher = larger share of this subpopulation than in DMSO controls; conditions: 10 µM; 24 h; SM minimal medium; subpopulation (auxotrophy): Prototroph
How it was run: (§1)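 Subpopulation abundance was reported as a z-score against the median of vehicle wells. The Saccharomyces cerevisiae BY4741 community, carrying four plasmids that each restored one auxotrophy and encoded a distinct fluorescent protein, was grown 24 h in minimal SM medium in 384-well plates holding library drugs at 10 µM final. Cells were paraformaldehyde-fixed and imaged by automated confocal microscopy, with single-auxotroph fluorescent strains used for thresholds and autofluorescence correction.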

[3] = tested on: Saccharomyces cerevisiae BY4741 SeMeCo community; test: z-score of subpopulation abundance vs DMSO median, subpopulation auxotrophic for M; higher = larger share of this subpopulation than in DMSO controls; conditions: 10 µM; 24 h; SM minimal medium; subpopulation (auxotrophy): M
How it was run: as §1

[4] = tested on: Saccharomyces cerevisiae BY4741 SeMeCo community; test: z-score of subpopulation abundance vs DMSO median, subpopulation auxotrophic for L; higher = larger share of this subpopulation than in DMSO controls; conditions: 10 µM; 24 h; SM minimal medium; subpopulation (auxotrophy): L
How it was run: as §1

[5] = tested on: Saccharomyces cerevisiae BY4741 SeMeCo community; test: z-score of subpopulation abundance vs DMSO median, subpopulation auxotrophic for U; higher = larger share of this subpopulation than in DMSO controls; conditions: 10 µM; 24 h; SM minimal medium; subpopulation (auxotrophy): U
How it was run: as §1

[6] = tested on: Saccharomyces cerevisiae BY4741 SeMeCo community; test: z-score of subpopulation abundance vs DMSO median, subpopulation auxotrophic for H; higher = larger share of this subpopulation than in DMSO controls; conditions: 10 µM; 24 h; SM minimal medium; subpopulation (auxotrophy): H
How it was run: as §1

[7] = tested on: Saccharomyces cerevisiae BY4741 SeMeCo community; test: z-score of subpopulation abundance vs DMSO median, subpopulation auxotrophic for LU; higher = larger share of this subpopulation than in DMSO controls; conditions: 10 µM; 24 h; SM minimal medium; subpopulation (auxotrophy): LU
How it was run: as §1

[8] = tested on: Saccharomyces cerevisiae BY4741 SeMeCo community; test: z-score of subpopulation abundance vs DMSO median, subpopulation auxotrophic for LM; higher = larger share of this subpopulation than in DMSO controls; conditions: 10 µM; 24 h; SM minimal medium; subpopulation (auxotrophy): LM
How it was run: as §1

[9] = tested on: Saccharomyces cerevisiae BY4741 SeMeCo community; test: z-score of subpopulation abundance vs DMSO median, subpopulation auxotrophic for HM; higher = larger share of this subpopulation than in DMSO controls; conditions: 10 µM; 24 h; SM minimal medium; subpopulation (auxotrophy): HM
How it was run: as §1

[10] = tested on: Saccharomyces cerevisiae BY4741 SeMeCo community; test: z-score of subpopulation abundance vs DMSO median, subpopulation auxotrophic for UM; higher = larger share of this subpopulation than in DMSO controls; conditions: 10 µM; 24 h; SM minimal medium; subpopulation (auxotrophy): UM
How it was run: as §1

[11] = tested on: Saccharomyces cerevisiae BY4741 SeMeCo community; test: z-score of subpopulation abundance vs DMSO median, subpopulation auxotrophic for HL; higher = larger share of this subpopulation than in DMSO controls; conditions: 10 µM; 24 h; SM minimal medium; subpopulation (auxotrophy): HL
How it was run: as §1

[12] = tested on: Saccharomyces cerevisiae BY4741 SeMeCo community; test: z-score of subpopulation abundance vs DMSO median, subpopulation auxotrophic for HLU; higher = larger share of this subpopulation than in DMSO controls; conditions: 10 µM; 24 h; SM minimal medium; subpopulation (auxotrophy): HLU
How it was run: as §1

[13] = tested on: Saccharomyces cerevisiae BY4741 SeMeCo community; test: z-score of subpopulation abundance vs DMSO median, subpopulation auxotrophic for HLM; higher = larger share of this subpopulation than in DMSO controls; conditions: 10 µM; 24 h; SM minimal medium; subpopulation (auxotrophy): HLM
How it was run: as §1

[14] = tested on: Saccharomyces cerevisiae BY4741 SeMeCo community; test: z-score of subpopulation abundance vs DMSO median, subpopulation auxotrophic for HUM; higher = larger share of this subpopulation than in DMSO controls; conditions: 10 µM; 24 h; SM minimal medium; subpopulation (auxotrophy): HUM
How it was run: as §1

[15] = tested on: Saccharomyces cerevisiae BY4741 SeMeCo community; test: z-score of subpopulation abundance vs DMSO median, subpopulation auxotrophic for LUM; higher = larger share of this subpopulation than in DMSO controls; conditions: 10 µM; 24 h; SM minimal medium; subpopulation (auxotrophy): LUM
How it was run: as §1

[16] = tested on: Saccharomyces cerevisiae BY4741 SeMeCo community; test: z-score of subpopulation abundance vs DMSO median, subpopulation auxotrophic for HLUM; higher = larger share of this subpopulation than in DMSO controls; conditions: 10 µM; 24 h; SM minimal medium; subpopulation (auxotrophy): HLUM
How it was run: as §1

[17] = tested on: Saccharomyces cerevisiae BY4741 SeMeCo community; test: z-score of subpopulation abundance vs DMSO median, subpopulation auxotrophic for HU; higher = larger share of this subpopulation than in DMSO controls; conditions: 10 µM; 24 h; SM minimal medium; subpopulation (auxotrophy): HU
How it was run: as §1

| Structure (SMILES) | mean cell size [1] | z-score of prototroph abundance [2] | z-score of subpopulation abundance [3] | z-score of subpopulation abundance [4] | z-score of subpopulation abundance [5] | z-score of subpopulation abundance [6] | z-score of subpopulation abundance [7] | z-score of subpopulation abundance [8] | z-score of subpopulation abundance [9] | z-score of subpopulation abundance [10] | z-score of subpopulation abundance [11] | z-score of subpopulation abundance [12] | z-score of subpopulation abundance [13] | z-score of subpopulation abundance [14] | z-score of subpopulation abundance [15] | z-score of subpopulation abundance [16] | z-score of subpopulation abundance [17] |
| --- | --- | --- | --- | --- | --- | --- | --- | --- | --- | --- | --- | --- | --- | --- | --- | --- | --- |
| CO/N=C(\C(=O)N[C@@H]1C(=O)N2C(C(=O)O)=CCS[C@H]12)c1csc(N)n1 [Ceftizoxime sodium] | 12.3 ± 0.25 | 0.46 | 1.04 | -1.5 | -0.03 | -1.54 | -0.54 | -0.65 | -0.06 | 0.12 | -0.66 | -0.33 | -0.22 | 0.09 | -1.27 | -0.48 | – |
| O=C(CCCN1CCN(c2ccccn2)CC1)c1ccc(F)cc1 [Azaperone] | 12.29 ± 0.072 | -0.1 | 0 | 0.29 | 0.07 | -0.28 | 0.24 | 0.61 | -0.63 | 0.85 | -0.42 | -0.03 | -0.5 | 1.31 | – | 0.31 | – |
| NCC[C@H](O)C(=O)N[C@@H]1C[C@H](N)[C@@H](O[C@H]2O[C@H](CN)[C@@H](O)[C@H](O)[C@H]2O)[C@H](O)[C@H]1O[C@H]1O[C@H](CO)[C@@H](O)[C@H](N)[C@H]1O [Amikacin hydrate] | 12.16 ± 0.089 | 0.26 | -0.02 | 1.02 | -0.78 | -0.04 | -0.95 | 0.15 | -0.36 | -0.12 | 0.87 | -0.03 | 0.82 | -0.33 | -0.58 | – | -0.52 |
| COC(=O)Nc1nc2cc(C(=O)c3ccc(F)cc3)ccc2[nH]1 [Flubendazole] | 12.19 ± 0.12 | – | -0.07 | 0.41 | -0.99 | 1.19 | -0.32 | 0.25 | 0.64 | -0.47 | 0.98 | 0.3 | -0.42 | 0.06 | 0.68 | -0.02 | – |
| O=C1OCCN1/N=C/c1ccc([N+](=O)[O-])o1 [Furazolidone] | 13.1 ± 0.18 | 3.52 | 1.9 | 2.57 | -7.17 | 3.6 | -5.41 | 1.07 | 0.39 | -6.39 | – | -2.4 | -0.06 | -3.95 | -2.42 | -0.24 | – |
| O=[N+]([O-])c1ccc(O)c2ncccc12 [Nitroxoline] | 13.6 ± 0.5 | -16.6 | 1.38 | -0.84 | -2.48 | 9.75 | 12.2 | 4.84 | 27.9 | 4.38 | 22.6 | 24.8 | 65.9 | 19.7 | 11 | – | 16.3 |
| CC(C)[C@H](N)C(=O)OCC(CO)OCn1cnc2c(=O)[nH]c(N)nc21 (some centres not stated) [Valganciclovir HCl] | 12.7 ± 0.14 | 0.56 | -0.49 | 0.28 | -0.54 | – | -0.94 | -0.45 | -0.64 | -0.83 | -0.43 | -0.52 | 0.99 | -0.56 | 0.07 | -0.35 | – |
| O=C(O)CCNC(=O)c1ccccc1 [Betamipron] | 12.6 ± 0.21 | -0.09 | 0.51 | -1.22 | 0.99 | -0.34 | -0.21 | -0.71 | -0.4 | 0.43 | -0.92 | -1 | -1.05 | -0.33 | -0.64 | -0.5 | – |
| CCOc1cc(NC(C)=O)ccc1C(=O)OC [Ethopabate] | 12.6 ± 0.26 | -0.33 | 0.39 | 0.35 | -0.35 | -0.59 | 1.2 | 0.15 | -0.11 | 0.48 | 0.25 | -0.1 | 0.97 | -0.22 | 0.24 | 2.14 | – |
| COc1ncnc(NS(=O)(=O)c2ccc(N)cc2)c1OC [Sulfadoxine] | 12.47 ± 0.085 | -0.71 | -0.15 | -0.42 | 1.05 | -0.14 | 0.85 | -0.89 | -0.26 | 0.98 | 0.34 | 0.31 | 0.02 | 1.04 | -0.34 | 0.32 | – |
| N[C@H]1CONC1=O [L-Cycloserine] | 11.54 ± 0.047 | -1.74 | -3.06 | 2.81 | -0.91 | 5.08 | 1.02 | 1.19 | 3.92 | -1.17 | 3.71 | 4.59 | 5.24 | 1.54 | – | 5.78 | – |
| NC(=O)N1c2ccccc2C=Cc2ccccc21 [Carbamazepine] | 12.5 ± 0.21 | – | -0.29 | 0.25 | 0.01 | -0.43 | -0.08 | 0.14 | -0.61 | -0.23 | -0.72 | 0.32 | 0.02 | -0.5 | 0.24 | -0.25 | – |
| C[C@]12CC[C@@H]3c4ccc(O)cc4CC[C@H]3[C@@H]1CCC2=O [Estrone] | 12.48 ± 0.098 | 0.49 | -0.44 | 0.44 | -0.57 | -0.34 | 0.11 | 0.03 | -0.17 | -0.49 | -0.05 | -0.08 | -0.39 | -0.46 | -0.12 | -0.85 | – |
| CCCCNC(=O)NS(=O)(=O)c1ccc(C)cc1 [Tolbutamide] | 12.5 ± 0.33 | 0.43 | -0.57 | -0.55 | – | -0.84 | -1.03 | -0.86 | -0.14 | -0.16 | -0.54 | -0.37 | -0.11 | -0.36 | – | 0.19 | -0.31 |
